In the supplement of paper PMC13380429:

Assays:
[1] = tested on: Vero E6 infected with SARS-CoV-2; experiment: morphology score (similarity to uninfected cells); higher = more like uninfected cells; conditions: 24 h
[2] = tested on: Vero E6 infected with SARS-CoV-2; experiment: SARS-CoV-2 infection rate relative to infected DMSO; higher = more infection, active = 60 or less; conditions: 24 h

| SMILES | morphology score [1] | SARS-CoV-2 infection rate [2] |
| --- | --- | --- |
| O=c1[nH]c([C@@H]2CCCN2)nc2c1oc1ccc(Cl)cc12 (0.833333 µM) | 0.106 | 104% (inactive) |
| CCCCC(=O)OCC(=O)[C@]1(O)Cc2c(O)c3c(c(O)c2[C@@H](O[C@H]2C[C@H](NC(=O)C(F)(F)F)[C@H](O)[C@H](C)O2)C1)C(=O)c1c(OC)cccc1C3=O [valrubicin] (0.833333 µM) | 0.122 | 97% (inactive) |
| NC[C@H]1O[C@H](O[C@H]2[C@H](O[C@@H]3O[C@H](CO)[C@@H](O)[C@H]3O)[C@@H](O)[C@H](N)C[C@@H]2N)[C@H](N)[C@@H](O)[C@@H]1O [ribostamycin-sulfate] (10 µM) | 0.199 | 105% (inactive) |
| CCC(C)(CN(C)C)OC(=O)c1ccccc1 (stereo not drawn) [amyleine] (10 µM) | -0.104 | 120% (inactive) |
| CNc1nc(NCc2ccc(NS(C)(=O)=O)cc2Cl)cc(-c2ccccn2)n1 (10 µM) | 0.193 | 97.5% (inactive) |
| COc1cccc(-c2cc(NCc3ccc4c(c3)OCO4)nc(N)n2)c1 (10 µM) | -0.021 | 111% (inactive) |
| NNC(=O)CN1C(=O)CN=C(c2ccccc2)c2cc(Br)ccc21 [gidazepam] (10 µM) | 0.101 | 100% (inactive) |
| CC(=O)N(C)c1cc(-c2ccnc3c(C(=O)c4cccs4)cnn23)ccc1F [lorediplon] (10 µM) | -0.126 | 112% (inactive) |
| NC(=O)c1cnc2[nH]ccc2c1N[C@@H]1[C@@H]2CC3C[C@H]1C[C@@](O)(C3)C2 (10 µM) | 0.174 | 106% (inactive) |
| O=C(N[C@H]1CN2CCC1CC2)c1ccc2c(c1)OCCO2 (10 µM) | -0.0253 | 100% (inactive) |
| CC(C)(C)[C@]1(O)CCN2C[C@H]3c4ccccc4CCc4cccc(c43)[C@@H]2C1 [butaclamol] (10 µM) | 0.273 | 101% (inactive) |
| CCCCc1nc2cc(/C=C/C(=O)NO)ccc2n1CCN(CC)CC (10 µM) | -0.146 | 109% (inactive) |
| OC[C@H]1O[C@@H](O[C@@H]2[C@H](O)[C@@H](O)[C@H](O[C@H]3[C@H](O)[C@@H](O)C(O)O[C@@H]3CO)O[C@@H]2CO)[C@H](O)[C@@H](O)[C@H]1O (stereo partly drawn) [4-galactosyllactose] (10 µM) | -0.0673 | 114% (inactive) |
| Oc1ccc(Cl)cc1Cc1cc(Cl)ccc1O [dichlorophen] (10 µM) | 0.14 | 99.5% (inactive) |
| [N-]=[N+]=CC(=O)CC[C@H](N)C(=O)O [6-diazo-5-oxo-L-norleucine] (10 µM) | 0.196 | 93.5% (inactive) |
| O=C(CCCN1CCN(c2ccccn2)CC1)c1ccc(F)cc1 [azaperone] (10 µM) | 0.13 | 83% (inactive) |
| C[C@@H]1CN(Cc2ccc(F)cc2)[C@@H](C)CN1C(=O)c1cc2c(C(=O)C(=O)N(C)C)cn(C)c2cc1Cl [talmapimod] (10 µM) | 0.103 | 88.5% (inactive) |
| Nc1nc2c(ccc3ccccc32)s1 (10 µM) | -0.0747 | 102% (inactive) |
| NS(=O)(=O)c1cc2c(cc1Cl)N=CNS2(=O)=O [chlorothiazide] (10 µM) | -0.179 | 106% (inactive) |
| CCCCCCCCNC(=O)/C(C#N)=C/c1cn(CCCN(C)C)c2ccccc12 [dynole-34-2] (10 µM) | 0.659 | 35.5% (active) |

| SMILES | morphology score [1] | SARS-CoV-2 infection rate [2] |
| --- | --- | --- |
| C/N=C(/NC#N)NCCSCc1csc(NC(=N)N)n1 [tiotidine] (10 µM) | 0.11 | 98% (inactive) |
| O=S(=O)(O)CCS [mesna] (10 µM) | 0.157 | 109% (inactive) |
| CC(C)N(CCCNC(=O)Nc1ccc(C(C)(C)C)cc1)C[C@H]1O[C@@H](n2cc(Br)c3c(N)ncnc32)[C@H](O)[C@@H]1O (10 µM) | -0.0211 | 120% (inactive) |
| Cc1cc(C)cc(NC(=O)Cc2ccc(OC(C)(C)C(=O)O)cc2)c1 [efaproxiral] (10 µM) | -0.103 | 107% (inactive) |
| CC1(C)S[C@@H]2[C@H](NC(=O)COc3ccccc3)C(=O)N2[C@H]1C(=O)O [penicillin-v-potassium] (10 µM) | -0.0155 | 116% (inactive) |
| CCCNC(=O)NS(=O)(=O)c1ccc(Cl)cc1 [chlorpropamide] (10 µM) | 0.266 | 79.5% (inactive) |
| Cn1c(=O)cnn(CCCCN2CCN(c3ncccn3)CC2)c1=O (10 µM) | -0.0383 | 115% (inactive) |
| Cc1cccc(/C=C/c2ccccc2)n1 (10 µM) | 0.0753 | 98% (inactive) |
| O=C(OC(C(F)(F)F)C(F)(F)F)N1CCN(Cc2cccc(Oc3ccccc3)c2)CC1 (10 µM) | -0.142 | 24.5% (active) |
| CC1(C)CCC(C)(C)c2cc(NC(=O)c3ccc(C(=O)O)cc3)ccc21 [tamibarotene] (10 µM) | 0.135 | 108% (inactive) |
| N#Cc1ccc(C2CCCc3cncn32)cc1 (stereo not drawn) [fadrozole] (10 µM) | 0.114 | 102% (inactive) |
| CC1(C)C(=O)N(c2ccc(C#N)c(C(F)(F)F)c2)C(=O)N1CCCCO (10 µM) | -0.0623 | 100% (inactive) |
| CCCCCCCCCCCCCCC[C@@H](O)[C@@H](N)CO [safingol] (10 µM) | -0.197 | 117% (inactive) |
| C=CC[N+]1([C@H]2C[C@H]3[C@@H]4CC[C@H]5C[C@H](O)[C@@H](N6CCOCC6)C[C@]5(C)[C@H]4CC[C@]3(C)[C@H]2OC(C)=O)CCCC1 (10 µM) | 0.061 | 110% (inactive) |
| CCCn1c(=O)c(C)cn2nc(N)nc12 (10 µM) | 0.276 | 96.5% (inactive) |
| Cc1ccc(NC(=O)c2ccc(CN3CC[C@H](N(C)C)C3)c(C(F)(F)F)c2)cc1Nc1nccc(-c2cncnc2)n1 [bafetinib] (0.833333 µM) | 0.358 | 104% (inactive) |
| O=C(O)c1cc(=O)[nH]c(=O)[nH]1 [orotic-acid] (10 µM) | 0.104 | 104% (inactive) |
| CC(C)N1Cc2cc(S(C)(=O)=O)ccc2N(CCN2CC=C(c3c[nH]c4cc(F)ccc34)CC2)S1(=O)=O (10 µM) | 0.178 | 97.5% (inactive) |
| COc1ccc(OC)c(C(O)C(C)N)c1 (stereo not drawn) [methoxamine] (10 µM) | -0.12 | 108% (inactive) |
| COc1cc(N2CCN(C(C)=O)CC2)ccc1Nc1ncc(Cl)c(Nc2ccc(N3CCN(C(C)=O)CC3)cc2OC)n1 (10 µM) | 0.0828 | 114% (inactive) |

| SMILES | morphology score [1] | SARS-CoV-2 infection rate [2] |
| --- | --- | --- |
| Nc1n[n+]([O-])c2ccccc2[n+]1[O-] [tirapazamine] (10 µM) | 0.0691 | 99.5% (inactive) |
| CCOC(=O)C1=C(C)NC(c2ccccc2)=C(C(=O)OCc2ccc([N+](=O)[O-])cc2)[C@@H]1C#Cc1ccccc1 (10 µM) | 0.304 | 89% (inactive) |
| Nc1ncnc2c1c(-c1ccc(Cl)cc1)nn2-c1cccc(-c2cnnn2Cc2cccc(-c3ccccc3)c2)c1 (10 µM) | -0.00803 | 104% (inactive) |
| NCC[C@H](O)C(=O)N[C@@H]1C[C@H](N)[C@@H](O[C@H]2O[C@H](CN)[C@@H](O)[C@H](O)[C@H]2O)[C@H](O)[C@H]1O[C@H]1O[C@H](CO)[C@@H](O)[C@H](N)[C@H]1O [amikacin] (10 µM) | -0.122 | 91% (inactive) |
| Cc1c(N(C)C)c(=O)n(-c2ccccc2)n1C [amidopyrine] (10 µM) | -0.0419 | 110% (inactive) |
| OCc1cccnc1 [nicotinyl-alcohol-tartrate] (10 µM) | -0.13 | 118% (inactive) |
| O=C1CC2(CCCC2)CC(=O)N1CCCCNC[C@H]1COc2ccccc2O1 (racemic) (10 µM) | -0.0862 | 108% (inactive) |
| C/C(=C\C(=O)OCCCCCCCCC(=O)O)C[C@@H]1OC[C@H](C[C@@H]2O[C@H]2[C@@H](C)[C@H](C)O)[C@@H](O)[C@H]1O [mupirocin] (10 µM) | 0.0465 | 110% (inactive) |
| O=C(O)c1ccc2[nH]cc(CCCCN3CC=C(c4ccccc4)CC3)c2c1 [carmoxirole] (10 µM) | 0.0618 | 96.5% (inactive) |
| O=C1CCCN1CC#CCN1CCCC1 [oxotremorine-sesquifumarate] (10 µM) | 0.062 | 100% (inactive) |
| O=C(Nc1c(Cl)cncc1Cl)c1ccc(OC(F)F)c(OCC2CC2)c1 [roflumilast] (10 µM) | 0.202 | 97% (inactive) |
| CC(C)(C)C(=O)Oc1ccc(S(=O)(=O)Nc2ccccc2C(=O)NCC(=O)O)cc1 [sivelestat] (10 µM) | 0.168 | 95% (inactive) |
| O=C1C=CC[C@@H]2[C@H]3CCCN4CCC[C@@H](CN12)[C@@H]34 [sophocarpine] (10 µM) | -0.0321 | 112% (inactive) |
| CN1CCC(=C2c3ccccc3Sc3ccccc32)CC1 [pimethixene] (10 µM) | 0.373 | 85.5% (inactive) |
| O=C(Nc1cccc(Nc2ncc(Br)c(NCCc3cnc[nH]3)n2)c1)N1CCCC1 (10 µM) | -0.00186 | 110% (inactive) |
| O=C(c1c(F)ccc(NS(=O)(=O)N2CC[C@@H](F)C2)c1F)c1c[nH]c2ncc(-c3cnc(C4CC4)nc3)cc12 (10 µM) | 0.162 | 103% (inactive) |
| CC(C)(C)NC(=O)[C@@H]1C[C@@H]2CCCC[C@@H]2CN1C[C@@H](O)[C@H](Cc1ccccc1)NC(=O)[C@H](CC(N)=O)NC(=O)c1ccc2ccccc2n1 [saquinavir] (10 µM) | 0.0775 | 106% (inactive) |
| O=C(O)CCc1cc(I)c(Oc2ccc(O)cc2)c(I)c1 [diiodothyropropionic-acid] (10 µM) | 0.207 | 92% (inactive) |
| COc1ccc2[nH]c(SCc3ncc(C)c(OC)c3C)nc2c1 [omeprazole-sulfide] (10 µM) | 0.191 | 104% (inactive) |
